High-throughput results from PubChem BioAssay.
STAT3 SMM: binds human STAT3 on microarray | P40763 | Small molecule microarray, His-STAT3 binding, anti-His fluorescence | calls only | 0.2% of 17,000 active;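 active means compounds whose four printed spots each show fluorescence over background unusually high for their array block, chance value under 7%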
mut p53 SMM: mutant p53 (human) binding. calls only. small molecule microarray binding, anti-GST fluorescence. 0.4% of 17,000 active;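 active means compounds whose four printed spots each glow above background more than chance allows, each with a p-value under 7%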
NFkB binder: binders of human NF-kappa-B p105; P19838; Small molecule microarray, anti-His fluorescence binding; calls only; 1.3% of 17,000 active; AID 624139;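 active means spot fluorescence over background significantly raised, with a chance value under 7% in all four replicate spots of the compound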;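 further: probe protein is his-tagged human p50 processed subunit at 1 µg/ml; raw spot fluorescence signals with no normalization applied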
Myc binder: c-Myc (human) binding | AID 624141 | small molecule microarray, His-c-Myc binding, anti-His fluorescence | P01106 | 1.5% of 17,000 active | calls only;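 active means spot fluorescence over background with P-value below 7% in all four replicate spots, showing protein binding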;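 further: score is binary with 100 for all four spots passing and 0 otherwise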
Target sequence (P01106 whole entry, looked up): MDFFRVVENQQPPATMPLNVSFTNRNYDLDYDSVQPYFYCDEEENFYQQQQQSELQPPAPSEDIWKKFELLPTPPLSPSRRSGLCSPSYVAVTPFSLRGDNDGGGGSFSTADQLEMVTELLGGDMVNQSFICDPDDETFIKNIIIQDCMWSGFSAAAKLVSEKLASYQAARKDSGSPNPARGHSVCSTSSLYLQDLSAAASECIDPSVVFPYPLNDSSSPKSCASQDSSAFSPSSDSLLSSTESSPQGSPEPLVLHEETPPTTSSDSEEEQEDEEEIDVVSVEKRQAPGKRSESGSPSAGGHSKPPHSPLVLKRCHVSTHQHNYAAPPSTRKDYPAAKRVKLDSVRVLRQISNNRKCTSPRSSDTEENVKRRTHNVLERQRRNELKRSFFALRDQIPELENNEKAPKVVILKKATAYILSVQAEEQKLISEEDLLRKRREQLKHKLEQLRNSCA
Active calls of the source: *. Compounds with a hit are over-represented: about 2.1% of the library has one in this group of screens.

Screening C[C@H](CO)N1C[C@H](C)[C@@H](CN(C)Cc2ccc(C(F)(F)F)cc2)OCc2cnnn2CCCC1=O returned STAT3 SMM inactive, mut p53 SMM inactive, NFkB binder active and Myc binder active.
For COc1ccc(C2C(C#N)=C(N)Oc3n[nH]c(-c4ccccc4)c32)cc1CSc1ccccn1 (stereo unspecified) the results were STAT3 SMM inactive, mut p53 SMM inactive, NFkB binder inactive and Myc binder inactive.
`O=C(CSc1nc(C(F)(F)F)cc(=O)[nH]1)Nc1ccc(F)cc1` gave STAT3 SMM inactive, mut p53 SMM inactive, NFkB binder inactive and Myc binder inactive.
Screening COc1cc(-c2nc3ccccc3s2)cc(Br)c1OCC(=O)O returned STAT3 SMM inactive, mut p53 SMM inactive, NFkB binder inactive and Myc binder active.
For CCc1ccc(C(Nc2cc(C)ccn2)c2ccc3cccnc3c2O)cc1 (stereo unspecified) the results were STAT3 SMM inactive, mut p53 SMM active, NFkB binder inactive and Myc binder inactive.
Screening CC(C)NC(=O)Nc1ccc2c(c1)C(=O)N([C@@H](C)CO)C[C@H](C)[C@@H](CN(C)C(=O)Nc1ccccc1)OCCCC[C@@H](C)O2 returned STAT3 SMM inactive, mut p53 SMM inactive, NFkB binder active and Myc binder active.
`C[C@@H]1CN([C@@H](C)CO)C(=O)c2cccc(NC(=O)C3CCOCC3)c2O[C@H]1CN(C)Cc1ccc(Cl)c(Cl)c1` gave STAT3 SMM inactive, mut p53 SMM inactive, NFkB binder inactive and Myc binder active.
`CC1CCC23CCC(O[C@@H]4O[C@H](CO)[C@@H](O)[C@H](O)[C@H]4O)C12C(C=O)=CC3(C)C` (stereo partly specified) gave STAT3 SMM inactive, mut p53 SMM inactive, NFkB binder inactive and Myc binder inactive.
For O=C1O[C@H](c2ccccc2)[C@H](c2ccccc2)N2[C@H]1[C@@H](C(=O)N1CCCCCCC1)[C@]1(C(=O)Nc3ccc(C#CC4(O)CCCCCC4)cc31)[C@H]2c1ccccc1OCCO the results were STAT3 SMM inactive, mut p53 SMM active, NFkB binder inactive and Myc binder inactive.
Screening COc1cc(OC)c2c(=O)c(OC)c(-c3ccccc3)oc2c1 returned STAT3 SMM inactive, mut p53 SMM inactive, NFkB binder inactive and Myc binder inactive.
`C[C@H](CO)N1C[C@H](C)[C@H](CN(C)C(=O)CCC(F)(F)F)OCCCC[C@H](C)Oc2ccc(NC(=O)c3ccncc3)cc2C1=O` gave STAT3 SMM inactive, mut p53 SMM inactive, NFkB binder active and Myc binder active.
For C[C@@H]1CN([C@H](C)CO)C(=O)c2cccc(NC(=O)NC3CCCCC3)c2O[C@H]1CN(C)C(=O)Nc1ccc(C(F)(F)F)cc1 the results were STAT3 SMM inactive, mut p53 SMM inactive, NFkB binder active and Myc binder active.
Screening O=C1c2ccccc2C(=O)N1C1CCN(Cc2ccc(OCCO)cc2)CC1 returned STAT3 SMM inactive, mut p53 SMM inactive, NFkB binder inactive and Myc binder inactive.
Screening C[C@@H]1CN([C@@H](C)CO)C(=O)c2cccc(NC(=O)Nc3ccc(C(F)(F)F)cc3)c2O[C@H]1CN(C)C(=O)NC1CCCCC1 returned STAT3 SMM active, mut p53 SMM inactive, NFkB binder inactive and Myc binder inactive.
C[C@H](CO)N1C[C@H](C)[C@@H](CN(C)Cc2ccc(-c3ccccc3)cc2)Oc2ccc(NC(=O)Nc3cccc4ccccc34)cc2CC1=O was read as STAT3 SMM inactive, mut p53 SMM inactive, NFkB binder active and Myc binder inactive.
`COc1ccccc1CC(=O)Nc1cc(Cl)ccc1O` gave STAT3 SMM inactive, mut p53 SMM inactive, NFkB binder inactive and Myc binder inactive.
`O=C1O[C@H](c2ccccc2)[C@H](c2ccccc2)N2[C@H]1[C@@H](C(=O)N1CCN(c3ncccn3)CC1)[C@]1(C(=O)Nc3ccc(C#CC4=CCCCC4)cc31)[C@H]2c1ccc(OCCO)cc1` gave STAT3 SMM inactive, mut p53 SMM inactive, NFkB binder inactive and Myc binder inactive.
Screening CC(C)NC(=O)Nc1ccc2c(c1)C(=O)N([C@@H](C)CO)C[C@H](C)[C@H](CN(C)Cc1ccccc1)OCCCC[C@@H](C)O2 returned STAT3 SMM inactive, mut p53 SMM inactive, NFkB binder inactive and Myc binder inactive.
`O=c1cc(-c2ccc(O)c(O)c2)c2c(O[C@@H]3O[C@H](CO)[C@@H](O)[C@H](O)[C@H]3O)cc(O)cc2o1` gave STAT3 SMM inactive, mut p53 SMM inactive, NFkB binder inactive and Myc binder inactive.
For C[C@H](CO)N1C[C@H](C)[C@@H](CN(C)Cc2ccc(Cl)c(Cl)c2)Oc2c(NC(=O)C3CCOCC3)cccc2C1=O the results were STAT3 SMM inactive, mut p53 SMM inactive, NFkB binder inactive and Myc binder inactive.
`COc1ccccc1CN1CCN(Cc2cccnc2)CC1` gave STAT3 SMM inactive, mut p53 SMM inactive, NFkB binder inactive and Myc binder active.
For CC/C=C\C[C@@H]1C(=O)C=C[C@@H]1CCCCCCCC(=O)O the results were STAT3 SMM inactive, mut p53 SMM inactive, NFkB binder inactive and Myc binder inactive.
C=CCOC(=O)[C@H]1[C@@H]2C(=O)O[C@@H](c3ccccc3)[C@@H](c3ccccc3)N2[C@@H](c2ccc(OCCOC(=O)[C@@H]3C[C@@H]4C(=O)N[C@@H](Cc5ccccc5)C(=O)N4[C@@H]3c3cccc(OCCO)c3)cc2)[C@]12C(=O)Nc1ccc(I)cc12 was read as STAT3 SMM inactive, mut p53 SMM inactive, NFkB binder active and Myc binder inactive.
For C=C1C(=O)O[C@@H]2C3=C(C)CC[C@]34O[C@@H](C[C@@H]4C)[C@H]12 the results were STAT3 SMM inactive, mut p53 SMM inactive, NFkB binder inactive and Myc binder inactive.
For O=C(O)[C@H]1O[C@@H](Oc2cc(O)c3c(=O)c(-c4ccc(O)cc4)coc3c2)[C@H](O)[C@@H](O)[C@@H]1O the results were STAT3 SMM inactive, mut p53 SMM inactive, NFkB binder inactive and Myc binder inactive.
Screening COc1ccccc1CC(CC(=O)O)C(=O)O (stereo unspecified) returned STAT3 SMM inactive, mut p53 SMM inactive, NFkB binder active and Myc binder active.
